Reference: PubChem BioAssay AID504652 (National Center for Advancing Translational Sciences (NCATS), 2011)
Several values for one entry are separate records, joined by “and”; a condition that tells them apart may be missing. Equal entries are not always repeated. Hit rate of the full screen: of about 360,000 compounds, about 11,000 (3.1%) were called active. The full list was thinned out, with actives kept by preference. Values without a mark were called inactive. No stated cut-off is given here; in the data, active means activity change below about -30%; inactive means the rest.
On the % scale 0 is the no-effect control and ±100 the full control effect.

What follows are compounds tested against D(1A) dopamine receptor (Homo sapiens) (UniProt P21728) (assay: Antagonist of Human D 1 Dopamine Receptor: qHTS). Conditions: HEK293 TREx D1 cells, calcium flux, dopamine EC80; at 10 µM; stronger effect = lower value.
Sequence of D(1A) dopamine receptor (Homo sapiens) (P21728 whole entry, looked up): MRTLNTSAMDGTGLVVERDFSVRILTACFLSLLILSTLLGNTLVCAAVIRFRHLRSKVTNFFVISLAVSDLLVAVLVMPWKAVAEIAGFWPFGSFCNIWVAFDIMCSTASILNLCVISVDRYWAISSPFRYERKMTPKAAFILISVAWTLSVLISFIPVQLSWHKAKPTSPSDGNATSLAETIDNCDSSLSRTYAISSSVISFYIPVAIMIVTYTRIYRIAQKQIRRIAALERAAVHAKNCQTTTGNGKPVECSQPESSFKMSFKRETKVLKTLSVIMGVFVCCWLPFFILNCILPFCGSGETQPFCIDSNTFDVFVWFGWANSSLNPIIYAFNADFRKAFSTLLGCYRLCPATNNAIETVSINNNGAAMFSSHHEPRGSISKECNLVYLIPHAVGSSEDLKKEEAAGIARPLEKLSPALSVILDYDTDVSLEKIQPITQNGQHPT
In short: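 Kinetic fluorescence of a calcium dye serves as the read-out. D1-expressing Hek293 Trex cells, induced overnight at 30 C, are exposed to compound for 180 s before an EC80 dopamine addition, then read 180 s further.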
`Cc1nn(C(=O)c2c(F)cccc2F)c(C)c1S(=O)(=O)N1CCOCC1` was tested, and the activity change, negative = inhibition was 10.5%. With `CC(C)c1ccc2c(c1)c(SC(C)(C)C)c(CC(C)(C)C(=O)O)n2Cc1ccc(Cl)cc1` the activity change, negative = inhibition was -36.5% (active) and -38.2% (active). `O=C(Nc1ccc(F)cc1)C(=O)c1cn(CC(=O)N2CCOCC2)c2ccccc12` showed an activity change, negative = inhibition of 0.328%. `Cc1cccc(NC(=O)c2nc(S(=O)(=O)Cc3ccccc3)ncc2Cl)c1` gave an activity change, negative = inhibition of -28.7%. `O=C(/C=C/c1ccc(Cl)cc1)N1CCN(c2ccccc2[N+](=O)[O-])CC1` showed an activity change, negative = inhibition of -7.39%. Compound `CCCCN1C(=O)c2[nH]nc(-c3ccccc3O)c2C1c1cccc(OCc2ccccc2)c1` (stereo not given) has an activity change, negative = inhibition of 6.88%. `CCCSC(=S)NC1CCS(=O)(=O)C1` (stereo not given) was tested, and the activity change, negative = inhibition was -7.48%. With `COC(=O)[C@H](Cc1ccccc1)NC(=O)Nc1ccc(S(N)(=O)=O)cc1` the activity change, negative = inhibition was -6.59%. `CCOC(=O)c1ccc(N2C(=O)c3n[nH]c(C)c3C2c2ccc(O)c(OC)c2)cc1` (stereo not given) showed an activity change, negative = inhibition of -4.29%. Compound `COc1ccc2cc1Oc1ccc(cc1)C[C@H]1c3cc(c(OC)cc3CCN1C)Oc1c(O)c(OC)cc3c1[C@H](C2)N(C)CC3` has an activity change, negative = inhibition of -27.6%. With `Cc1ccccc1-n1c(=O)c2ccccc2n(Cc2ccc(F)cc2)c1=O` the activity change, negative = inhibition was 8.59%. For `COc1ccc(C(=O)Nc2nonc2-c2ccc(OC)c(OC)c2)cc1Cl`, the activity change, negative = inhibition was 0.206%. Work on `COc1ccccc1C1C(C(=O)N2CCCCC2)=C(C)Nc2nc3ccccc3n21` (stereo not given) yielded an activity change, negative = inhibition of 3.49%. `CCc1ccc(CNC(=O)c2ccc(CS(=O)c3ccc(Br)cc3)o2)cc1` (stereo not given) showed an activity change, negative = inhibition of 6.94%. Compound `CC1CCN(C(=O)Cn2c(=O)n(-c3ccc(Cl)cc3)c(=O)c3c4c(sc32)CCC4)CC1` has an activity change, negative = inhibition of -0.901%. With `Cc1c(C(=O)N2CC(C)OC(C)C2)sc2nc(-c3ccccc3)cn12` (stereo not given) the activity change, negative = inhibition was -32.4% (active). `COc1ccc(-c2c(C)c3ccc(O)c(CN4CCN(C)CC4)c3oc2=O)cc1OC` was tested, and the activity change, negative = inhibition was -44.5% (active). `COc1ccc(Cc2nc3ccc(C(=O)NCc4ccccc4Cl)cc3o2)cc1` showed an activity change, negative = inhibition of -19.1%. Compound `CCOc1cc(NC(=S)NCCCN(C)C)c(OCC)cc1NC(=O)C1CC1` has an activity change, negative = inhibition of -3.38%. With `O=c1cc(Cn2nnc(-c3ccc(Cl)cc3)n2)nc2sccn12` the activity change, negative = inhibition was -32.8% (active). Work on `O=C(c1cc(COc2ccc(F)c(F)c2)on1)N1CCOCC1` yielded an activity change, negative = inhibition of -16.4%. For `O=C(Nc1cccc(O)c1)c1ccc(C(=O)c2ccccc2)o1`, the activity change, negative = inhibition was -9.29%. For `COc1ccccc1N1CCN(CCCNC(=O)c2cnn(-c3ccccc3Cl)c2C2CCN(C(=O)OC(C)(C)C)CC2)CC1`, the activity change, negative = inhibition was -8.92%. With `CCN(Cc1ccccc1)S(=O)(=O)c1cc2c3c(c1)CCN3C(=O)CC2` the activity change, negative = inhibition was -34.1% (active). Work on `COc1ccc2c(c1)c(N1CCCC1=O)c(C(=O)Nc1ccc(OC)c(Cl)c1)n2C` yielded an activity change, negative = inhibition of 11.9%.
